Consider 9 molecules from PubChem BioAssay (NCATS).

Assay [1] can be described thus: NCATS anti-infectives library activity on the primary C. elegans qHTS viability assay (AID 1745855; calls by dose curve). In short, it runs like this:
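Viability read-out is GFP fluorescence of PE254-GFP-FLuc C. elegans, measured by laser cytometry (488 nm) at day 0, 3 and 7. Ten L1 worms per well were incubated 7 days at 21 °C with compounds and bacterial capsules in S medium.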

Assay [2] is described as follows: HepG2 viability counterscreen (readout 2: ATP content) against the NCATS DSHEA and TCM libraries (AID 1794840). Further: 0% is about no effect. An outline of the steps:
(§1)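 Same wells read twice: first fluorescence from cleaved GF-AFC substrate (25 uM final, 30 min, 37C) for live-cell protease, then CellTiter-Glo luminescence after 30 min at room temperature for ATP. HepG2 cells were exposed ~24 h to substances.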

Assay [3] can be described thus: HepG2 viability counterscreen (readout 1: protease activity) against the NCATS DSHEA and TCM libraries (AID 1794841).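 Further: cells exposed to compounds for about 24 h before the protease read; 0% is about no effect.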 In short, it runs like this:
as §1

Assay [4] can be described thus: Primary qHTS for inhibitors of nuclear receptor binding SET domain protein 2 (NSD2) in an RCH-ACV wild type WT cells (2C) (AID 1645877). Further: nearly all actives have a fitted effect of over 70% in size. On activity change, negative = cell killing: on the % scale 0 is the no-effect control and ±100 the full control effect.
In assay [5] the target is Glutathione peroxidase 1 (Homo sapiens) (UniProt P07203). Put plainly: Primary qHTS Assay for Inhibitors of Recombinant Selenoprotein Glutathione Peroxidase 1 (GPX1) (AID 1845191). Further: nearly all actives have a fitted effect of over 65% in size. An outline of the steps: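 Recombinant GPX1 (10 nM final) was preincubated with compound for 30 min at room temperature, then reacted with 1 mM GSH, 0.5 mM CHP, 0.5 mM NADPH and 100 nM glutathione reductase; NADPH fluorescence (340/450 nm) was read at 0 and 15 min.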

Assay [6] concerns the target Phospholipid hydroperoxide glutathione peroxidase GPX4 (Homo sapiens) (UniProt P36969). Put plainly: Primary qHTS Assay for Inhibitors of Recombinant Selenoprotein Glutathione Peroxidase 4 (GPX4) (AID 1845192). Further: series mostly up to about 50 µM; on the % scale 0 is the no-effect control and ±100 the full control effect; nearly all actives have a fitted effect of over 65% in size. An outline of the steps: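 GR-coupled readout: 100 nM GR, 1 mM GSH, 0.5 mM NADPH; NADPH fluorescence (ex 340/em 450 nm) read at t=0 and after 15 min RT. GPX4 200 nM, preincubated 30 min with compound; substrate 0.5 mM CHP.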

SMILES strings stand for the structures. Unmarked numbers belong to inactive results. Results filed as inconclusive are left out. The source made the active and inactive calls. Unless noted, the call rests on the fitted dose curve; in most records, active means well fitted curve in the direction sought with a large enough effect; inconclusive means small, poorly fitted or top-dose-only effect, or another doubt; inactive means no such curve, though single readings can be large; an effect the other way counts as inactive or inconclusive.

Glutathione peroxidase 1 (Homo sapiens), sequence (P07203 whole entry, looked up): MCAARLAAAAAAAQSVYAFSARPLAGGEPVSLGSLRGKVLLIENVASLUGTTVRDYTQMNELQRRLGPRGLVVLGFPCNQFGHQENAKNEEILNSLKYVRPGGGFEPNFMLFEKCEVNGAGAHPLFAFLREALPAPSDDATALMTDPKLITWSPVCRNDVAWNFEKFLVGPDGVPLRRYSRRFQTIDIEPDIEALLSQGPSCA
Phospholipid hydroperoxide glutathione peroxidase GPX4 (Homo sapiens), sequence (P36969 whole entry, looked up): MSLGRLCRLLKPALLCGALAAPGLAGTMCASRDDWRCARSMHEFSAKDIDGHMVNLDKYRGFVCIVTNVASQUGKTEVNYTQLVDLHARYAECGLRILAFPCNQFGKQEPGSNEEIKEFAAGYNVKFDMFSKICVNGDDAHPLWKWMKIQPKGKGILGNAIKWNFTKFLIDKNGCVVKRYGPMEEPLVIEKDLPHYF

Regarding `O=C(O)c1ccnc2cc(C(OCCN3CCCCC3)c3ccccc3Cl)[nH]c12` (centres undefined), the Potency entry in assay [1] is “inactive”.
As to `COC1=CC(=O)O[C@@H](/C=C/c2ccccc2)C1`, the outcome in assay [2] and in assay [3] was inactive.
As for `COC(=O)C1(C)CCC(O)C2(C)c3c(O)cc(C(C)C)cc3C(O)C(OC(C)=O)C12` (centres undefined), the Potency result in assay [4], in assay [5] and in assay [6] was “inactive” throughout.
Regarding `CN(C)CCc1c[nH]c2ccc(CN3CCN(C)S3(=O)=O)cc12`, the Potency result in assay [4], in assay [5] and in assay [6] was “inactive” each time.
Turning to `CCC(C)(OC(C)=O)C(=O)O[C@H]1[C@H](OC(C)=O)C[C@@H]2[C@@](C)([C@@H]3C[C@H]4C=CO[C@H]4O3)[C@H](C)C[C@H](OC(C)=O)[C@@]2(COC(C)=O)[C@@]12CO2` (some centres undefined), the Potency entry in assay [4], in assay [5] and in assay [6] was “inactive” in each case.
With `CC(N)Cc1c[nH]c2ccccc12` (centres undefined), the Potency result in assay [4], in assay [5] and in assay [6] was “inactive” each time.
For `Clc1ccc(N2C[C@H]3CC[C@@H](C2)N3)nn1`, the Potency result in assay [4], in assay [5] and in assay [6] was “inactive” in each case.
On to `C/C=C(\C)C(=O)O[C@H]1[C@H](OC(C)=O)[C@]2(CO)[C@H](O)[C@H](O)[C@]3(C)C(=CCC4[C@@]5(C)CC[C@H](O[C@@H]6O[C@H](C(=O)O)[C@@H](O)[C@H](O[C@@H]7OC[C@H](O)[C@H](O[C@@H]8OC[C@H](O)[C@H](O)[C@H]8O)[C@H]7O)[C@H]6O[C@@H]6O[C@H](CO)[C@@H](O)[C@H](O)[C@H]6O)C(C)(C)C5CC[C@]43C)[C@@H]2CC1(C)C` (some centres undefined), for which the activity change, negative = cell killing in assay [4] was 2.35% [at 9.23 µM]. Also, the outcome in assay [5] is “inactive [at 9.52 µM]”. In addition, in assay [6], the activity change, negative = inhibition is 2.03% [at 9.73 µM].
Turning to `Oc1ccc2c3c1O[C@H]1[C@H](N(CCCl)CCCl)CC[C@@]4(O)[C@@H](C2)N(CC2CC2)CC[C@]314`, the activity change, negative = cell killing in assay [4] is -7.37% [at 9.23 µM]. The outcome in assay [5] is “inactive [at 9.52 µM]”. Moreover, in assay [6], the activity change, negative = inhibition is -3.35% [at 9.73 µM].
